The text below walks through data of the OligoGym collection.

Some targets named below: LARP1B; LAMC1; LAMB4; LANCL2.
Holding throughout (assay): pooled miR-30 sensor sort-seq; sequence = guide strand
What all share (settings): shRNA
Note: reference of the scale not given here.

TAGACTGTGTCTTAGATTGAGA came in with a sensor-assay potency score (higher = more potent) in the assay with LARP1B of -0.454. In the assay with LAMC1, TCGTTCTTCATACACTCGCTTG showed a sensor-assay potency score (higher = more potent) of -1.26.

With TTCTTTTGGACAGCGCTCGCGA, the sensor-assay potency score (higher = more potent) in the assay with LAMC1 was -0.297. TTCAACACAGTTGTGAAGCTGA showed a sensor-assay potency score (higher = more potent) with LAMB4 of 0.732. In turn, TTTAGCTGCATGATTTGTCTTC yielded a sensor-assay potency score (higher = more potent) with LAMB4 of -0.0764. In turn, TATTGTATCTTTCAGATCTTGA had a sensor-assay potency score (higher = more potent) with LAMB4 of 0.0271. TTTACTAATGAGATTTAGCTTC yielded a sensor-assay potency score (higher = more potent) with LARP1B of -0.374. Regarding TTCAATATTACATTCATCTATG, in the assay with LAMC1, the sensor-assay potency score (higher = more potent) was -0.485. In turn, TTTAATTTTGGTCTGGATCCGT returned a sensor-assay potency score (higher = more potent) with LANCL2 of 0.159. Take TGATTCTTGGCAGACAACCGAT: in the assay with LANCL2, the sensor-assay potency score (higher = more potent) is -0.954. Same read-out and setting: the same measure for TTTCTTGGTCCACTTTTGCTGC: -1.18; for TTTCAAGTACTTCTCCTCCTTA: -0.0935. With TACATTTACATCTGCCACCTAC, the sensor-assay potency score (higher = more potent) in the assay with LAMC1 was -0.06.

In the assay with LAMB4, TTGACTTTTAAGAATTTCCCAG displayed a sensor-assay potency score (higher = more potent) of -0.128. In the assay with LAMC1, TTCCTTTAGTCTATCCTCGAAG registered a sensor-assay potency score (higher = more potent) of -0.66. For the sequence AATCACATCGCTACACTCCATG, the sensor-assay potency score (higher = more potent) with LANCL2 was -1.26. For TATGAGACTCTCTAATTCCTGG, in the assay with LAMC1, the sensor-assay potency score (higher = more potent) was -0.463. Turning to TTTGCAATTACACACCAGCTTA, in the assay with LAMC1, the sensor-assay potency score (higher = more potent) is -0.786. Sequence AATAATAGCATTGACTACCTCT had a sensor-assay potency score (higher = more potent) in the assay with LANCL2 of 0.441.

Consider TTTGACTGTAGAGTCTTGGGTA, for which, in the assay with LAMB4, the sensor-assay potency score (higher = more potent) was 0.734. As for TGATCTTACAACATCTAAGTGG, the sensor-assay potency score (higher = more potent) with LARP1B is -0.00509. With AAGTTTTGTGACACATTCCTGG, the sensor-assay potency score (higher = more potent) with LANCL2 was determined as 0.068. The sequence TGAAACATCAAATAACTTCTGA showed a sensor-assay potency score (higher = more potent) with LARP1B of 0.226. For TATCTCGCTTCCAACTTCGTGT, in the assay with LARP1B, the sensor-assay potency score (higher = more potent) is -0.146. Take TATGAAATTATGAATGATCTTC: in the assay with LANCL2, the sensor-assay potency score (higher = more potent) amounted to 0.142. TAGTAATACATCATACTGGTAT displayed a sensor-assay potency score (higher = more potent) with LARP1B of -0.0186. As to TTGTCTTTGCAAACACATCTTC, the sensor-assay potency score (higher = more potent) with LAMC1 was -0.117. Take TAAATGTGTTTTTTCGTCCTAT: in the assay with LARP1B, the sensor-assay potency score (higher = more potent) was 0.39. Sequence TTCTTCTGAAGAACATAGCTGA had a sensor-assay potency score (higher = more potent) in the assay with LARP1B of 0.273.

For the sequence TTCACTTATACTTTCGATCTGA, in the assay with LAMB4, the sensor-assay potency score (higher = more potent) was found to be 0.249.
